Assay results reported in PubChem BioAssay AID720582 (The Scripps Research Institute Molecular Screening Center, 2013).
Values joined by “and” are separate entries in the source; they are usually repeats but may differ in a detail not shown here. Equal entries are not always repeated. Hit rate of the full screen: of about 370,000 compounds, about 2,300 (0.62%) were called active.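 Rule for the calls: active = inhibition above a per-campaign cutoff equal to the mean of compounds falling between control-based bounds plus 3 SD (cut at about 20% in these data); inactive = the rest.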 Only a selection was taken, and actives are over-represented in it overall. The source holds several records for some structures; these can differ, active in one and inactive in another.

The compounds below were run against Disintegrin and metalloproteinase domain-containing protein 10 (Homo sapiens) (UniProt O14672) (assay: blockers of ADAM10 peptide cleavage – biochemical, QFRET, HTS, primary screen (AID 720582;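 note: 0% = DMSO wells while the 100% control is not disclosed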)). Settings: recombinant ADAM10, EDANS/DABCYL FRET peptide cleavage, 3 h; at 7 µM; stronger effect = higher value.
Chain of Disintegrin and metalloproteinase domain-containing protein 10 (Homo sapiens) (O14672 214-748 limits assumed): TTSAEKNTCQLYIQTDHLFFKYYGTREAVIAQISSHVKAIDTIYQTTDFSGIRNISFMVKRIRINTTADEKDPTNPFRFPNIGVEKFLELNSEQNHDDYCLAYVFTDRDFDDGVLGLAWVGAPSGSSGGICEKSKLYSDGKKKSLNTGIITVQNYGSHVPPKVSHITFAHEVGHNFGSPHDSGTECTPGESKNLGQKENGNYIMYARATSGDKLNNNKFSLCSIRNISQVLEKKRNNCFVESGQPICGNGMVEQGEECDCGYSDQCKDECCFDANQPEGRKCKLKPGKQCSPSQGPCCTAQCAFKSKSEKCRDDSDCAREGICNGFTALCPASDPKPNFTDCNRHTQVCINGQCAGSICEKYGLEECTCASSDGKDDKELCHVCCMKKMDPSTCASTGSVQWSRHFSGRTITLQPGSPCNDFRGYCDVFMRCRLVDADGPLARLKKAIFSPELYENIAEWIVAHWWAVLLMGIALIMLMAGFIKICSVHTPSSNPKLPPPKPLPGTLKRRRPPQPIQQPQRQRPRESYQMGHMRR

SMILES | inhibition
COc1ccc(-c2cc(-c3nnc(SCC(=O)Nc4cccc5ccccc45)n3N)[nH]n2)cc1 | -7.36% (inactive)
CCOc1ccc(N2C(=O)CC(N(CCc3ccc(OC)c(OC)c3)C(=S)Nc3ccccc3)C2=O)cc1 (configuration not stated) | 23.9% (active) and 6.83% (inactive)
CCCSc1nc(NCc2ccco2)c2c3c(sc2n1)COC(C)(CC)C3 (configuration not stated) | -57.9% (inactive)
COc1cc(C(=S)NCc2ccccc2)cc(Br)c1O | 10.6% (inactive)
O=C1[C@H]2[C@@H](c3ccc(F)cc3)N3C(=O)N(c4ccc(C(F)(F)F)cc4)C(=O)[C@@]3(Cc3ccccc3)[C@H]2C(=O)N1C1CCCCC1 | 22.2% (active)
Cc1ccc(N(NC(=O)C(C)(C)O)C(=O)c2ccccc2)cc1C | 87.5% (active)
CCCCc1c(-c2ccc(Cl)cc2)ncn1CCc1ccccc1OC | -7.93% (inactive)
O=C(CN1CCCc2ccccc21)NCc1ccc(F)cc1 | 1.16% (inactive)
COc1ccc(Cl)cc1NC(=O)c1cccc(N2C(=O)C3CC=CCC3C2=O)c1 (configuration not stated) | 3.57% (inactive)
Cc1cccc(N2C(=O)N3[C@H](c4ccc(F)cc4)[C@@H]4C(=O)N(C5CCCCC5)C(=O)[C@@H]4[C@]3(Cc3ccccc3)C2=O)c1 | 5.39% (inactive)
Cc1ccc(C)c(NC(=O)CCS(=O)(=O)c2ccccc2)c1 | -11.5% (inactive)
CCOC(=O)[C@@H]1[C@H]2COc3ccc(Br)cc3[C@H]2N2C(=O)N(c3ccc(C)cc3)C(=O)[C@@]12C | 1.71% (inactive)
C=CCOc1ccc(/C=N/n2cncn2)cc1OC | -13.5% (inactive)
Nn1c(SCC(=O)Nc2cccc3ccccc23)nnc1-c1cc(-c2ccc(F)cc2)n[nH]1 | -0.59% (inactive)
O=C(COC(=O)CCCSc1nc2ccccc2[nH]1)Nc1ccc(Oc2ccccc2)cc1 | 23.7% (active)
CC(N=Cc1nc(-c2ccccc2)oc1O)c1ccccc1 (configuration not stated) | 21% (active)
CN(CCc1ccccc1)C(=O)Cn1nc(-c2ccccc2)ccc1=O | -9.95% (inactive)
Cc1cnc(C(=O)OCC(=O)NCCCc2ccccc2)cn1 | -1.14% (inactive)
Clc1ccc(-n2c(SC/C=C/c3ccccc3)nnc2-c2ccco2)cc1 | 15.1% (inactive)
Cc1cc(C)n2ncc(C(=O)Nc3ccc4c(c3)OCCO4)c2n1 | -3.85% (inactive)
C=CCOC/C=C/C#CCN(CC=C)Cc1ccc(OC)cc1OC | -0.01% (inactive)
C[C@@]12C(=O)N(c3cccc(Br)c3)C(=O)N1[C@H](c1ccc(Cl)cc1)[C@@H]1C(=O)N(C3CCCCC3)C(=O)[C@@H]12 | 31.7% (active)
Cc1[nH]nc(-c2ccc(OCc3cnn(-c4ccccc4)c3)cc2O)c1Oc1ccc(Cl)cc1 | -10.7% (inactive)
CCc1ccccc1NC(=O)CSc1nnc(-c2cccs2)o1 | -1.28% (inactive)
O=C(CC(O)(C(F)(F)F)C(F)(F)F)Nc1ccc(Cl)c(Cl)c1 | 23.7% (active)
O=S(=O)(Nc1ccc(Oc2ncccn2)c(Cl)c1)c1ccc(F)cc1 | 7.14% (inactive)

SMILES | inhibition
COc1ccc(Cl)cc1NC(=O)COC(=O)c1ccc(Br)o1 | -6.92% (inactive)
C=C(C)C#CC(Cc1ccccc1)N(CC1CC1)/C(N)=N/C(=O)OCc1ccccc1 (configuration not stated) | -71.4% (inactive)
Cc1ccc(CSc2nnc(SCC(=O)NN=Cc3cc(Br)ccc3F)s2)cc1 | -6.1% (inactive)
O=C(CSc1nnc(COc2ccccc2)n1Cc1ccco1)c1ccc2ccccc2c1 | 9.91% (inactive)
FC(F)(F)c1cccc(Cn2ccc3ccc(-c4ccc5ccn(Cc6ccccc6)c5c4)cc32)c1 | -38.5% (inactive)
CCOC(=O)[C@]12CCCC3=C1N(CCC3)C(=O)[C@@H](CC(=O)N1CCSCC1)C2 | 4.75% (inactive)
Cc1cccc(C(=O)N2CCc3c([nH]c4ccccc34)C2CC(C)C)n1 (configuration not stated) | -15.2% (inactive)
Cc1ccc(/C=N/NC(=O)CSc2nc3ccccc3o2)cc1 | 22.1% (active)
CCOc1ccc(NC(=O)COc2ccc(S(=O)(=O)N3CCCC3)cc2)cc1 | 4.99% (inactive)
c1coc(CCNc2ncnc3ccc(-c4ccc5c(c4)OCO5)cc23)c1 | -144% (inactive)
CC(C)(C)N1C(=O)[C@H]2[C@@H](c3ccc(Br)cc3)N3C(=O)N(c4cccc(Cl)c4)C(=O)[C@@]3(C)[C@H]2C1=O | 33.8% (active)
COCc1ccc(C(=O)N2CCc3c([nH]c4ccccc34)C2c2ccccn2)s1 (configuration not stated) | 9.76% (inactive)
Cc1cc(C)cc(NC(=O)CSCc2cnn(-c3ccccc3)c2-n2cccc2)c1 | 20.7% (active)
CCOc1cc(NC(=O)CCl)c(OCC)cc1NC(C)=O | -2.95% (inactive)
Cc1ccc(C(=O)C2CCN(CC(=O)NCCC(C)C)CC2)cc1 | -6.22% (inactive)
CCOC(=O)C1CCN(C(=O)C(C)(C)NC(=O)Nc2ccc(F)c(F)c2)CC1 | 6.44% (inactive)
COc1ccc(CN2C(=O)N3Cc4cc(OC)ccc4C3CS2(=O)=O)cc1 (configuration not stated) | 2.06% (inactive)
CCC(=O)c1c(CC)c2n3c1=CC[C@H]3CC(Br)C=2 (some centres not stated) | -7.64% (inactive)
Cc1ccc(C)c(NC(=O)c2ccc(OC(=O)c3ccco3)cc2)c1 | 0.79% (inactive)
CC1CCN(c2ccc(C(=O)O)cc2NS(=O)(=O)c2ccc(Br)s2)CC1 | -0.83% (inactive)
CC(C)c1ccc(S(=O)(=O)NC2CCCC2)cc1 | -3.8% (inactive)
O=C(N[C@@H](Cc1c[nH]c2ccccc12)C(=O)O)OCC1c2ccccc2-c2ccccc21 | -1.67% (inactive)
C=CCN(C(=O)[C@@H](CCCC)[C@@H](O)c1ccc(Cl)cc1)c1ccccc1 | 11.4% (inactive)
CNC(=O)c1[nH]cnc1C(=O)N[C@@H](CC(C)C)C(=O)OCc1ccccc1 | -0.66% (inactive)
CN1C(=O)C(CC(=O)Nc2ccccc2)S/C1=N/c1nccs1 (configuration not stated) | 8.04% (inactive)
N#Cc1cccc(NC(=O)C2CCCN(C(=O)c3ccc(Cl)cc3)C2)c1 (configuration not stated) | -3.16% (inactive)
